Laboratory results as given in PMC5540273 (PLoS ONE, 2017).

Assays:
Settings in all cases: concentration: 1 μM,replicates: in singlicate; n = 1
[1] = tested on: TNNI3K
[2] = tested on: T1, TRKA
T1 construct: gene NTRK1

[3] = tested on: TRKB
[4] = tested on: T2, TRKC
T2 construct: gene NTRK3

[5] = tested on: TRPM6
[6] = tested on: TSSK1B
[7] = tested on: TSSK3
[8] = tested on: TTK
[9] = tested on: TXK
[10] = tested on: TYK2(JH1domain-catalytic)
[11] = tested on: TYK2(JH2domain-pseudokinase)
[12] = tested on: TYRO3
[13] = tested on: ULK1
[14] = tested on: ULK2
[15] = tested on: ULK3
[16] = tested on: T3, VEGFR2
T3 construct: gene KDR

[17] = tested on: T4, VPS34
T4 construct: gene PIK3C3

[18] = tested on: VRK2
[19] = tested on: WEE1
[20] = tested on: WEE2
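Note: KINOMEscan kinase panel screen.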

Compound	%Inh [1] [%]	%Inh [2] [%]	%Inh [3] [%]	%Inh [4] [%]	%Inh [5] [%]	%Inh [6] [%]	%Inh [7] [%]	%Inh [8] [%]	%Inh [9] [%]	%Inh [10] [%]	%Inh [11] [%]	%Inh [12] [%]	%Inh [13] [%]	%Inh [14] [%]	%Inh [15] [%]	%Inh [16] [%]	%Inh [17] [%]	%Inh [18] [%]	%Inh [19] [%]	%Inh [20] [%]
Cn1ccc2ncnc(Oc3ccc(NC(=O)Nc4ccnc(C(F)(F)F)c4)c(Cl)c3)c21	58	5	0	27	0	0	0	0	0	0	0	0	0	0	0	98.5	0	0	0	30
Cn1cc(-c2cccc3c(N)c(C(N)=O)nnc23)cn1	5	24	0	0	35	0	0	1	0	19	80	0	23	14	21	13	46	1	3	18
CC(C)c1nc(-c2cccc(NS(=O)(=O)c3ccccc3)c2)c(-c2ccnc(Nc3ccc4c(c3)CN(C)CC4)n2)s1 [GSK1649598]	85	65	41	0	68	16	0	23	71	55	28	79	42	67	48	90.1	0	0	0	0
CCn1c(-c2nonc2N)nc2cncc(Br)c21 [SB-738004]	0	56	20	44	0	0	25	0	0	58	18	0	14	13	3	37	36	35	13	0
CNC(=O)c1ccccc1Nc1nc(Nc2cccc(CS(C)(=O)=O)c2)ncc1C.O=CO [GSK1520489]	66	98	91.1	97.4	78	9	0	93.8	99.7	99.6	98.9	72	98.6	65	99.9	96.3	77	36	98.1	99.9
CC(=O)Nc1nc2cnc(Nc3cc(NC(=O)c4cccc(CC(C)(C)C#N)c4)ccc3C)nc2s1	57	0	0	7	2	19	1	12	1	0	28	0	30	0	11	63	11	0	0	15
CN(c1cccc(CNc2nc(Nc3ccc4c(c3)CC(=O)N4)ncc2C(F)(F)F)c1)S(C)(=O)=O	0	98.3	93.5	79	0	0	15	97.5	0	58	0	0	72	45	40	37	0	12	0	0
O=C(NCC1CC1)c1ccc(-c2cc(C(=O)NC3CC3)ccc2F)cc1 [GW810445]	0	14	0	0	0	0	0	12	0	19	2	0	1	0	3	0	16	19	0	0
CS(=O)(=O)c1cccc(CNc2nc(Nc3ccc4c(c3)[C@@H]3C[C@@H]4CNC3=O)ncc2C(F)(F)F)c1	0	99.2	96.8	90.4	0	0	6	99.8	28	94.7	0	0	89	77	99.9	98.1	0	37	2	30
NC(=O)Nc1sc(-c2ccc(F)cc2)cc1C(N)=O [GW789449]	24	98.6	89	67	1	0	0	32	21	98.6	100	16	32	40	55	19	22	0	30	11
